Some test systems named below: NCI-H23 lung; NCI-H226 lung; NCI-H322M lung; HOP-62 NSCLC; NCI-H460 lung; HOP-92 NSCLC; 786-0 renal; DU-145 prostate; K-562 leukemia; MALME-3M melanoma; MDA-MB-231 breast; RXF 393 renal; SF-268 CNS; SF-295 CNS; SF-539 CNS; UACC-257 melanoma; M14 melanoma; A549/ATCC NSCLC; COLO 205 colon.
What all share (test): NCI-60 one-dose screen, 48 h (100 = growth as untreated, 0 = no growth, -100 = all killed)
Common to all, as to conditions: 10 µM unless noted

Compounds without any hit were thinned out: in the full panel of roughly 83,000, 20% have a hit.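 The test compound was applied at a single concentration to cells in 96-well plates for 48 hours, and percent growth was recorded.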 Values without a mark were called inactive. Calls of active or inactive are those of the source. Rule for the calls: active = growth percent below 10; inactive = the rest.

In the case of `COc1ccc(C2CC(c3ccc(Nc4ccnc5cc(Cl)ccc45)cc3)=NN2C(C)=O)cc1` (configuration not stated), the growth with NCI-H23 lung is 84.3%; with NCI-H226 lung it was 79.2%; with NCI-H322M lung, 98.8%; in the assay with HOP-62 NSCLC, 89.4%; in the assay with NCI-H460 lung, 85.4%; in the assay with HOP-92 NSCLC, 36.5%. For the same compound, the growth in the assay on 786-0 renal was 81.2%; with DU-145 prostate it was 88.1%; in the assay on K-562 leukemia it was 32.3%; with MALME-3M melanoma it was 58.2%; in the assay with MDA-MB-231 breast it was 80.9%; in the assay on RXF 393 renal it was 73.1%. The growth with SF-268 CNS is 72.2%; in the assay with SF-295 CNS, 42.6%; with SF-539 CNS it was 95.8%; in the assay on UACC-257 melanoma, 88%; in the assay with M14 melanoma it was 79.5%.

Take `CCCCCCCCCCOC(C)=O`: the growth with NCI-H23 lung is 113%; in the assay on NCI-H226 lung it was 98.6%; with NCI-H322M lung it was 107%; in the assay with HOP-62 NSCLC, 108%; in the assay with HOP-92 NSCLC it was 89.3%; in the assay with A549/ATCC NSCLC, 106%. Also, the growth is 114% with 786-0 renal; 116% in the assay with COLO 205 colon; 112% with DU-145 prostate; 107% with K-562 leukemia; 108% with MALME-3M melanoma; 107% with MDA-MB-231 breast. The growth is 112% in the assay with RXF 393 renal; 106% in the assay on SF-268 CNS; 80% in the assay with SF-295 CNS; 96.1% with SF-539 CNS; 94% in the assay on UACC-257 melanoma; 106% with M14 melanoma.

For `C/C(=C\CCc1ccoc1)CC/C=C(\C)CCCN1CCSCC1`, the growth with NCI-H23 lung was 64.6%; in the assay on NCI-H226 lung, 80%; in the assay on NCI-H322M lung, 7.95% (active); in the assay on HOP-62 NSCLC it was 97.5%; with HOP-92 NSCLC, 73.3%; with A549/ATCC NSCLC it was 28.4%. Besides, the growth is 91.6% in the assay on 786-0 renal; 51.1% in the assay on COLO 205 colon; 92.9% in the assay with DU-145 prostate; 56.6% in the assay on K-562 leukemia; 104% with MALME-3M melanoma; 80% with MDA-MB-231 breast. Besides, the growth is 78.8% with RXF 393 renal; 96.4% in the assay on SF-268 CNS; 46.9% with SF-295 CNS; 92.1% with SF-539 CNS; 61.1% in the assay with UACC-257 melanoma; 81.6% with M14 melanoma.

On to `O=C(COc1cccc(/C=C2\Oc3ccc4ccccc4c3C2=O)c1)c1ccc(Cl)cc1`, for which the growth in the assay with NCI-H23 lung was 28.3%; with NCI-H226 lung, 91.9%; with NCI-H322M lung, 108%; in the assay with HOP-62 NSCLC, 101%; with NCI-H460 lung, 114%; with HOP-92 NSCLC, 81.9%. Further, the growth was 105% with 786-0 renal; 102% with COLO 205 colon; 122% with K-562 leukemia; 69.4% in the assay on MALME-3M melanoma; 84.7% in the assay with MDA-MB-231 breast; 88.8% with SF-268 CNS. The growth is 104% in the assay with SF-295 CNS, 68.2% with SF-539 CNS, 95.6% in the assay with UACC-257 melanoma and 83.6% in the assay with M14 melanoma.

For `CCSc1ncc(Br)c(Sc2nc(N)nc3nc[nH]c23)n1`, the growth was 37.9% in the assay on NCI-H23 lung; 65.4% with NCI-H226 lung; 89.1% in the assay on NCI-H322M lung; 31.8% with HOP-62 NSCLC; 46.6% in the assay on NCI-H460 lung; 31.6% with HOP-92 NSCLC. Moreover, the growth with 786-0 renal was 33.6%; in the assay with COLO 205 colon, 110%; in the assay on DU-145 prostate, 43.1%; in the assay on K-562 leukemia, 26.6%; in the assay on MALME-3M melanoma, 36.2%; in the assay on MDA-MB-231 breast, 40.9%. In addition, the growth in the assay on SF-268 CNS was 44.8%; with SF-295 CNS, 38.6%; in the assay on SF-539 CNS, 60.1%; with M14 melanoma, 31.7%.

`CCCCCCCCCCCCCCCCNC(=O)Nc1ccc2ccccc2c1`: the growth is 103% in the assay with NCI-H23 lung; 108% with NCI-H226 lung; 110% with NCI-H322M lung; 105% in the assay with HOP-62 NSCLC; 74.5% with HOP-92 NSCLC; 107% in the assay with A549/ATCC NSCLC. Moreover, the growth in the assay on 786-0 renal is 104%; in the assay on COLO 205 colon, 103%; with DU-145 prostate, 126%; with K-562 leukemia, 111%; with MALME-3M melanoma, 95.4%; in the assay on MDA-MB-231 breast, 98.1%. The growth in the assay with RXF 393 renal was 104%; in the assay on SF-268 CNS, 126%; in the assay on SF-295 CNS it was 106%; with SF-539 CNS, 106%; in the assay on UACC-257 melanoma, 95.5%; with M14 melanoma it was 94.9%.

As for `O=c1[nH]c(N2CCC(Cc3ccccc3)CC2)nc2sc3c(c12)CCCC3`, the growth with NCI-H23 lung was 95.9%; in the assay on NCI-H226 lung it was 92.3%; with NCI-H322M lung, 97.1%; in the assay with HOP-62 NSCLC it was 94.5%; in the assay with HOP-92 NSCLC, 91.2%; with A549/ATCC NSCLC, 77.5%. Besides, the growth in the assay with 786-0 renal was 105%; in the assay on COLO 205 colon, 105%; with DU-145 prostate, 107%; in the assay with K-562 leukemia it was 110%; in the assay with MALME-3M melanoma it was 102%; in the assay on MDA-MB-231 breast, 106%. Also, the growth in the assay with RXF 393 renal is 104%; with SF-268 CNS it was 95.2%; in the assay on SF-295 CNS, 94.6%; in the assay on SF-539 CNS it was 105%; with UACC-257 melanoma, 85.4%; in the assay on M14 melanoma, 100%.

As to `CC(=O)Nc1cc(C(c2ccccc2)c2ccccc2)cc(C(c2ccccc2)c2ccccc2)c1C`, the growth is 60% in the assay on NCI-H23 lung; 55.6% in the assay on NCI-H226 lung; 81.7% in the assay with NCI-H322M lung; 8.81% (active) in the assay on HOP-62 NSCLC; 55.4% in the assay with NCI-H460 lung; 41.4% in the assay with HOP-92 NSCLC. The growth with 786-0 renal is 63.6%; with COLO 205 colon, 64.3%; with K-562 leukemia, 35.3%; in the assay on MALME-3M melanoma, 75.2%; in the assay with MDA-MB-231 breast, 69.8%; with SF-268 CNS, 53.5%. Besides, the growth was 54.9% in the assay on SF-295 CNS, 77.3% in the assay on SF-539 CNS, 64.8% in the assay on UACC-257 melanoma and 79.2% with M14 melanoma.

These data come from PubChem BioAssay (NCI).
